# PubChem BioAssay
# The other results are listed elsewhere or left out. Results filed as inconclusive are left out. Activity calls are given as the source filed them.
# Assays:
# [1] = inhibitors of TNFa-induced NFkB p65 translocation, primary screen, imaging, HUVEC, MLSMR starter and 10KST1 sets (AID 438;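 active = inhibition above 20% together with a positive visual image hit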;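 note: compound added about 3h40 before a 20 min TNFalpha stimulation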;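 for inhibition: signal is the nuclear over cytoplasmic p65 intensity ratio per well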); conditions: HUVEC TNFa-induced p65 nuclear translocation; cell count: measured here: nuclei count (cytotoxicity indicator), at 2.08 µM; inhibition: at 2 µM, stronger effect = higher value, 0% TNFa-plus-vehicle, 100% no-TNFa wells
# [2] = reduction of polyQ htt aggregates in cells – imaging, exon1htt(103Q)mCFP cells, high-content imaging, primary screen (AID 483;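 active = visual image review flags a hit and inhibition of aggregation exceeds 20%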;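 note: compound exposure lasted 3 days before fixation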;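 for nuclei count: percent of the per-plate median nuclei count of sample wells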); conditions: exon1htt(103Q)mCFP cell line, aggregate imaging, at 2 µM; inhibition of aggregation: stronger effect = higher value; nuclei count: measured here: cell count, toxicity
# [3] = endothelial E-selectin expression blockers – imaging, HUVEC, immunofluorescence, MLSMR starter and 10KST1 sets, primary screen (AID 487;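 active = visually confirmed hit in the image check and inhibition above 20%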;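 for inhibition: signal is fraction of cell area covered by stained E-selectin grains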;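 for nuclei count: 100% = median nuclei count of all wells on the same plate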); conditions: HUVEC TNFalpha-induced E-selectin immunofluorescence imaging, at 2 µM; inhibition: stronger effect = higher value; nuclei count: measured here: cell number, toxicity
# [4] = target: Voltage-gated potassium channel subunit beta-2 (Rattus norvegicus) (UniProt P62483); assay: inhibitors of rat Kvbeta2 reductase activity – biochemical, NADPH fluorescence, primary screen (AID 622;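 active = fluorescence slope higher than the sample average by over 3 SD, cut at about -0.22 in these data, passing the limit was not always enough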;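 note: slope of raw intensity against log time taken from 70 to 1610 s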); conditions: recombinant KvBeta, 4-cyanobenzaldehyde reduction, at 10 µM, stronger effect = higher value
# Sequence of Voltage-gated potassium channel subunit beta-2 (Rattus norvegicus) (P62483 whole entry, looked up): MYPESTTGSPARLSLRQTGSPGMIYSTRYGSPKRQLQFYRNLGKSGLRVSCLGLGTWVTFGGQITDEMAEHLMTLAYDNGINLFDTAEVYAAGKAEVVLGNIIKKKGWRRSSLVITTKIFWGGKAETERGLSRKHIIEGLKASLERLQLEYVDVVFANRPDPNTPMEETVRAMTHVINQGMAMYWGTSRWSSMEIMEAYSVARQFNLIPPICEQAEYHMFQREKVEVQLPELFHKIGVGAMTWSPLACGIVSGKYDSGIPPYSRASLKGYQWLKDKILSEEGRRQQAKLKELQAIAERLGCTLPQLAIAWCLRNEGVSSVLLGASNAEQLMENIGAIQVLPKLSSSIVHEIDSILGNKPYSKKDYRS
# [5] = target: Voltage-gated potassium channel subunit beta-2 (Rattus norvegicus) (UniProt P62483); assay: enhancers of rat Kvbeta2 NADPH turnover – biochemical, NADPH fluorescence, primary screen (AID 623;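 active = NADPH fluorescence slope more negative than the mean of all samples by about 3 SD, 99.7% confidence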;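 note: fluorescence intensity change per second fitted from 20 to 320 s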); conditions: Recombinant KvBeta, NADPH fluorescence decrease slope, 10 min; at 10 µM; stronger effect = lower value
# [6] = target: Alpha-2C adrenergic receptor (Homo sapiens) (UniProt P18825); assay: compounds altering alpha2C-coupled GIRK flux – cell-based, HEK293 alpha2C/GIRK1/2, thallium flux, primary screen (AID 624;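 active = fluorescence slope after compound addition differing from the mean of all screened samples at 99.7% confidence, in either direction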;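 note: slope of fluorescence ratio to pre-addition baseline per second over 15 to 24 s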); conditions: thallium flux BTC fluorescence, at 10 µM, actives lie on both sides
# Sequence of Alpha-2C adrenergic receptor (Homo sapiens) (P18825 whole entry, looked up): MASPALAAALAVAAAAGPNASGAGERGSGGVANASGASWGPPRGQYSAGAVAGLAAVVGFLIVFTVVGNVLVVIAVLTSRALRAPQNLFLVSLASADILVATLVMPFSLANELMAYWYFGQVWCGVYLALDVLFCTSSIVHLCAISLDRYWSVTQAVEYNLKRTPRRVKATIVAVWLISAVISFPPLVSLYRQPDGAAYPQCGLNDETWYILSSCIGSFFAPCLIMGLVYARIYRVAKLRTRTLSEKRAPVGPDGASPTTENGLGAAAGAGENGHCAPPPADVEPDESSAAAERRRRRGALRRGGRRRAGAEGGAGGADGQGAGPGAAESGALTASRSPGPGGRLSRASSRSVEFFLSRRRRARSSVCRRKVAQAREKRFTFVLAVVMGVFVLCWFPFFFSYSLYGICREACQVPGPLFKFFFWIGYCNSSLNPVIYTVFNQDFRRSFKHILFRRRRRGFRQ
# [7] = target: Solute carrier family 12 member 5 (Homo sapiens) (UniProt Q9H2X9); assay: retest of KCC2 transport modulators without sodium – cell-based, HEK293 KCC2, thallium flux, secondary assay, confirmation (AID 1713;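 active = thallium flux slope above the same plate's solvent-only control mean plus 3 SD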); conditions: FluoZin2 fluorescence, at 10 µM, stronger effect = higher value
# Sequence of Solute carrier family 12 member 5 (Homo sapiens) (Q9H2X9 whole entry, looked up): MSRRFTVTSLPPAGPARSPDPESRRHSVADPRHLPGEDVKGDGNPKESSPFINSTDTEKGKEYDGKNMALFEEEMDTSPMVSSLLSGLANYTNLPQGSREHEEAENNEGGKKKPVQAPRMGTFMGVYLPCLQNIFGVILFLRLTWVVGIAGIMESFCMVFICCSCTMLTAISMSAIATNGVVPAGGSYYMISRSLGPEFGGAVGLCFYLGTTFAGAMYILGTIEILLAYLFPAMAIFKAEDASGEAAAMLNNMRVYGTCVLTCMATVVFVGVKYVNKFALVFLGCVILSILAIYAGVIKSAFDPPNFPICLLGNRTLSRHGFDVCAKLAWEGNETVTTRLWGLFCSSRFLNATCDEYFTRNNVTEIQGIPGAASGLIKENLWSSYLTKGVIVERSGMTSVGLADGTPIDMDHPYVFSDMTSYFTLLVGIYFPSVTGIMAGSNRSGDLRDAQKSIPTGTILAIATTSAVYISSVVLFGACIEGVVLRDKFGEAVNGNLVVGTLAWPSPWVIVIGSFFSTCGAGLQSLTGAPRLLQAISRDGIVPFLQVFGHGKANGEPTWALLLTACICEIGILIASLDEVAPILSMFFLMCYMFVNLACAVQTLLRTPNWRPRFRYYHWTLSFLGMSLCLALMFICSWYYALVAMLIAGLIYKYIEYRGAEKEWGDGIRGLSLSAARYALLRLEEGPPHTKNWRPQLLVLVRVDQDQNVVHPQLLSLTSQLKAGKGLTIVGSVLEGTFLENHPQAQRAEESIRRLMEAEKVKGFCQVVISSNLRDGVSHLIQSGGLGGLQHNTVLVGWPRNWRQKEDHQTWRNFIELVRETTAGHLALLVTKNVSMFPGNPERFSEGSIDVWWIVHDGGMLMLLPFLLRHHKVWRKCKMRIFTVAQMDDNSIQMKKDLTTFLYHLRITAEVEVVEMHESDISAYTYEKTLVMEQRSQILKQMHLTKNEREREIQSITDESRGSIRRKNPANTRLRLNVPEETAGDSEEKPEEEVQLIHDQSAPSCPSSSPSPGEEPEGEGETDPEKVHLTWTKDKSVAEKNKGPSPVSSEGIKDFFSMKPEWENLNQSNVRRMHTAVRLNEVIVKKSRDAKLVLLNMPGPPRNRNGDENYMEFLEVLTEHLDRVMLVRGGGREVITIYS
# PubChem AID 1714 = conditions: HEK293-KCC2 + bumetanide/ouabain, thallium flux FluoZin2; at 10 µM; stronger effect = higher value
# [8] = target: Solute carrier family 12 member 5 (Homo sapiens) (UniProt Q9H2X9); assay: retest of KCC2 transport modulation, ouabain-free – cell-based, HEK293 KCC2, thallium flux, FluoZin2, secondary assay 2, confirmation (AID 1715;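 active = thallium flux slope more than 3 SD above or below the plate's solvent-only control mean, mostly below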;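 note: raw slope with 0.1% DMSO as baseline and bumetanide as block control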); conditions: HEK293-KCC2, thallium flux FluoZin2 fluorescence; at 10 µM; actives lie on both sides; F/F0 rise rate, 10–20 s post-thallium
# [9] = compound effects on native HEK Tl+ uptake – HEK cells, counterscreen 1, counter-screen for KCC2 modulator project, confirmation (AID 1716;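 active = thallium flux rate significantly above the same plate's solvent-only control wells, beyond their mean plus 3 SD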); conditions: HEK293 parental cells, thallium flux FluoZin2, ouabain; at 10 µM; baseline-ratio fluorescence slope, 10–20 s after thallium
# [10] = native HEK Tl+ uptake effects, second counter-screen – HEK cells, counterscreen 2, counter-screen for KCC2 modulator project, confirmation (AID 1718); conditions: HEK293 parental, thallium flux FluoZin-2 fluorescence slope; at 10 µM;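 note: run without ouabain in cells lacking the KCC2 cotransporter; slope of fluorescence scaled to its starting value between 10 and 20 s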
# [11] = blockers of RIG-like receptor reporter activation – cell-based, Sendai virus stimulus, luciferase, 10K MLSCN set, TLR/RLR signaling modifier project, primary screen (AID 602276;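 active = inhibition at or above 50% at 10 µM; inactive = inhibition below 50%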;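 note: firefly luciferase from ISG56 promoter only with Renilla not read in this screen; 0% = Sendai virus plus DMSO and 100% = medium plus DMSO without virus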); conditions: HEK293 RL24 IRF3 luciferase reporter, at 10 µM, stronger effect = higher value
# [12] = TLR3 IRF3 reporter activation blockers – cell-based, poly I:C stimulus, luciferase, 10K MLSCN set, primary screen (AID 602277;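 active = inhibition of the reporter signal at or above 50%; inactive = inhibition below 50%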); conditions: HEK293-TLR3 RL24 IRF3 luciferase reporter, at 10 µM, stronger effect = higher value
# [13] = target: Solute carrier family 12 member 5 (Homo sapiens) (UniProt Q9H2X9); assay: modulation of KCC2 thallium flux in HEK cells – cell-based, ouabain, retest, confirmation (AID 1717;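 active = thallium flux slope beyond 3 SD from same-plate DMSO control mean in most replicates, usually higher, sometimes lower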;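 note: slope of initial-normalized fluorescence between seconds 10 and 20 after thallium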); conditions: HEK293-KCC2, thallium flux FluoZin2 fluorescence, at 10 µM, bidirectional: low = inhibitor, high = activator
smiles,measurement,setting,value
O=C(C1CCN(c2nnc(-n3cccc3)s2)CC1)N1CCc2ccccc2C1,cell count,[1],479
same,inhibition,[1],-5% (inactive)
same,inhibition of aggregation,[2],-15.5% (inactive)
same,nuclei count,[2],65.3%
same,inhibition,[3],-9.9% (inactive)
same,nuclei count,[3],104%
same,fluorescence slope,[4],-0.605 (inactive)
same,NADPH fluorescence slope,[5],-3.9e-05 (inactive)
same,slope,[6],0.00552 (inactive)
same,normalised thallium flux (F/F0 slope),[7],0.00728 (inactive)
same,normalized thallium flux,PubChem AID 1714,0.00506 (inactive)
same,normalized thallium flux,[8],0.0245 (active)
same,thallium flux rate (normalised fluorescence),[9],0.00773 (inactive)
same,thallium flux slope,[10],0.0107 (inactive)
same,inhibition,[11],0.226% (inactive)
same,inhibition,[12],24.9% (inactive)
O=C(Nc1ccc2oc(-c3ccccc3F)nc2c1)c1ccco1,normalised thallium flux (F/F0 slope),[7],0.0157 (inactive)
same,normalized thallium flux,PubChem AID 1714,0.00477 (inactive)
same,thallium flux rate (normalised fluorescence),[9],0.00696 (inactive)
same,"raw Tl+ flux slope (below DMSO = inhibition, above = activation)",[13],0.0137 (inactive)
same,thallium flux slope,[10],0.00945 (inactive)
Cn1c(C(=O)NCCc2ccsc2)cc2c(=O)n(C)c3ccccc3c21,normalised thallium flux (F/F0 slope),[7],0.00557 (inactive)
same,normalized thallium flux,PubChem AID 1714,0.00386 (inactive)
same,"raw Tl+ flux slope (below DMSO = inhibition, above = activation)",[13],0.0126 (active)
same,thallium flux slope,[10],0.00931 (inactive)
Cc1ccc(OCC(=O)N2CCN(C(=O)c3cccnc3)CC2)cc1,normalised thallium flux (F/F0 slope),[7],0.00886 (inactive)
same,normalized thallium flux,PubChem AID 1714,0.00586 (inactive)
same,normalized thallium flux,[8],0.0326 (inactive)
same,"raw Tl+ flux slope (below DMSO = inhibition, above = activation)",[13],0.0189 (inactive)
same,thallium flux slope,[10],0.0114 (inactive)
Cc1ccc(C)c(NC(=S)NNC(=S)Nc2ccc(C(C)C)cc2)c1,normalised thallium flux (F/F0 slope),[7],0.0145 (inactive)
same,normalized thallium flux,PubChem AID 1714,0.00979 (active)
same,thallium flux rate (normalised fluorescence),[9],0.0112 (active)
same,"raw Tl+ flux slope (below DMSO = inhibition, above = activation)",[13],0.0152 (active)
same,thallium flux slope,[10],0.0121 (inactive)
CCCCn1c(=S)[nH]c2ncccc2c1=O,normalised thallium flux (F/F0 slope),[7],0.0429 (active)
same,normalized thallium flux,PubChem AID 1714,0.12 (active)
same,"raw Tl+ flux slope (below DMSO = inhibition, above = activation)",[13],0.0884 (active)
same,thallium flux slope,[10],0.0266 (active)
COc1ccccc1N1CCN(C(=O)CSc2ncnc3c2cnn3-c2ccc(C)c(C)c2)CC1,normalised thallium flux (F/F0 slope),[7],0.00591 (inactive)
same,normalized thallium flux,PubChem AID 1714,0.00504 (inactive)
same,normalized thallium flux,[8],0.029 (inactive)
same,"raw Tl+ flux slope (below DMSO = inhibition, above = activation)",[13],0.0176 (inactive)
same,thallium flux slope,[10],0.0103 (inactive)
COc1ccc(Cl)cc1C(=O)NNC(=S)NC(=O)/C=C/c1ccco1,normalised thallium flux (F/F0 slope),[7],0.0165 (inactive)
same,normalized thallium flux,PubChem AID 1714,0.0479 (active)
same,thallium flux rate (normalised fluorescence),[9],0.0367 (active)
same,"raw Tl+ flux slope (below DMSO = inhibition, above = activation)",[13],0.0379 (active)
same,thallium flux slope,[10],0.0335 (active)
Oc1c(Cl)cc(Cl)c(Cl)c1Cc1c(O)c(Cl)cc(Cl)c1Cl,normalised thallium flux (F/F0 slope),[7],0.0104 (inactive)
same,normalized thallium flux,PubChem AID 1714,0.0366 (active)
same,normalized thallium flux,[8],0.0364 (inactive)
same,thallium flux slope,[10],0.0102 (inactive)
Fc1ccc(COc2cccc(-c3n[nH]c(=S)o3)c2)cc1,normalised thallium flux (F/F0 slope),[7],0.0171 (inactive)
same,normalized thallium flux,PubChem AID 1714,0.101 (active)
same,thallium flux rate (normalised fluorescence),[9],0.0348 (active)
same,"raw Tl+ flux slope (below DMSO = inhibition, above = activation)",[13],0.042 (active)
same,thallium flux slope,[10],0.0338 (active)
CCCCn1c(SCC(=O)NCC2CCCO2)nc2ccc(N3CCOCC3)cc2c1=O (stereo not drawn),normalised thallium flux (F/F0 slope),[7],0.0177 (inactive)
same,normalized thallium flux,PubChem AID 1714,0.0198 (active)
same,thallium flux rate (normalised fluorescence),[9],0.0094 (active)
same,"raw Tl+ flux slope (below DMSO = inhibition, above = activation)",[13],0.0187 (active)
same,thallium flux slope,[10],0.013 (active)
O=C(CSc1ccc(-c2cccs2)nn1)Nc1ccccc1F,normalised thallium flux (F/F0 slope),[7],0.00973 (inactive)
same,normalized thallium flux,PubChem AID 1714,0.00689 (inactive)
same,thallium flux rate (normalised fluorescence),[9],0.00368 (inactive)
same,"raw Tl+ flux slope (below DMSO = inhibition, above = activation)",[13],0.017 (active)
same,thallium flux slope,[10],0.0107 (inactive)
